Assay results from PubChem BioAssay (NCATS).
Several values for one entry are separate records, joined by “and”; a condition that tells them apart may be missing. Equal entries are not always repeated. Results filed as inconclusive are left out. The source holds several records for some structures; these can differ, active in one and inactive in another. Activity calls are given as the source filed them. Calls come from the whole dose curve; as a rule, active = well fitted curve in the direction sought with a large enough effect; inconclusive = small, poorly fitted or top-dose-only effect, or another doubt; inactive = no such curve, though single readings can be large; an effect the other way counts as inactive or inconclusive.

Tests used:
[1] = biological target: Glutathione peroxidase 1 (Homo sapiens) (UniProt P07203); assay: Primary qHTS Assay for Inhibitors of Recombinant Selenoprotein Glutathione Peroxidase 1 (GPX1) (AID 1845191); note: nearly all actives have a fitted effect of over 65% in size; note: potency is the fitted concentration of half-maximal effect; for activity, negative = inhibition: % is set by controls: 0 for no effect and ±100 for the full control effect
Sequence of Glutathione peroxidase 1 (Homo sapiens) (P07203 whole entry, looked up): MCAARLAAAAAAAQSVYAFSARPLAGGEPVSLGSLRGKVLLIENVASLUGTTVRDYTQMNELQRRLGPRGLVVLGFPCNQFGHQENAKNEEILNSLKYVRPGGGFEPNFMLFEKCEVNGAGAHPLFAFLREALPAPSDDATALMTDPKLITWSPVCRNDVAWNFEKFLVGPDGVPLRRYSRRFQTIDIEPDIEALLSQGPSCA
Method in brief: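 GR-coupled readout: NADPH consumption tracked by fluorescence, ex 340/em 450 nm, at t=0 and after 15 min at RT. Final mix 10 nM GPX1, 1 mM GSH, 0.5 mM CHP, 0.5 mM NADPH, 100 nM GR, 0.01% BSA, following 30 min enzyme–compound preincubation.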

[2] = biological target: Phospholipid hydroperoxide glutathione peroxidase GPX4 (Homo sapiens) (UniProt P36969); assay: Primary qHTS Assay for Inhibitors of Recombinant Selenoprotein Glutathione Peroxidase 4 (GPX4) (AID 1845192); note: nearly all actives have a fitted effect of over 65% in size; note: potency is the fitted concentration of half-maximal effect
Sequence of Phospholipid hydroperoxide glutathione peroxidase GPX4 (Homo sapiens) (P36969 whole entry, looked up): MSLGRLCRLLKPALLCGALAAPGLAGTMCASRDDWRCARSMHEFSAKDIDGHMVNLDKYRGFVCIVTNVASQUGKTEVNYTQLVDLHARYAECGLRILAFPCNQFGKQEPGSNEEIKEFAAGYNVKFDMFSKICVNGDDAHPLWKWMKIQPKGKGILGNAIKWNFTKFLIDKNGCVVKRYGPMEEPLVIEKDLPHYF
Method in brief: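 Steps: GPX4 plus compound, 30 min RT; add GR/GSH/NADPH master mix; start with cumene hydroperoxide; read 340/450 nm fluorescence at 0 and 15 min. Finals were 200 nM GPX4, 1 mM GSH, 0.5 mM CHP, 0.5 mM NADPH, 100 nM GR.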

[3] = biological target: Luciferin 4-monooxygenase (Photinus pyralis) (UniProt P08659); assay: Primary firefly luciferase (FLuc) qHTS assay for identification of artifact compounds. (AID 1845220); note: nearly all actives have a fitted effect of over 60% in size
Method in brief: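 D-luciferin and ATP (10 uM each, final) in Tris acetate buffer pH 7.6 were incubated with compounds for 15 min at room temperature. The reaction was started with 10 nM Photinus pyralis luciferase and luminescence read after 5 min. Percent inhibition was fitted to a 4-parameter Hill equation.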

[4] = Primary fluorescence-based thiol-reactive (MSTI) qHTS assay for identification of artifact compounds. (AID 1845221); note: nearly all actives have a fitted effect of over 65% in size; note: potency is the fitted concentration of half-maximal effect;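 for activity change, negative = thiol reactive: series mostly up to about 54 µM; thiol-reactive compounds lower the probe fluorescence signal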
Method in brief: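 Reactivity toward the thiol probe MSTI (4 uM) is scored by fluorescence at Ex/Em 525/598 nm after 1 h at room temperature. Acetyl-MSTI and MSTI define the activity scale.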

COc1ccc([C@@H]2CC(=O)c3c(O)cc(O[C@@H]4O[C@H](CO[C@@H]5O[C@@H](C)[C@H](O)[C@@H](O)[C@@H]5O)[C@@H](O)[C@H](O)[C@@H]4O)cc3O2)cc1O
inactive: Potency [1] | Potency [2]

c1ccc(-c2nn3c(c2-c2ccnc4cc(OCCN5CCOCC5)ccc24)CCC3)nc1
inactive: Potency [1] | Potency [2]

COc1cc2c(cc1OC)CN(CCc1ccc(NC(=O)c3cccc4c(=O)c5cccc(OC)c5[nH]c34)cc1)CC2
inactive: Potency [1] | Potency [2] | Potency [3] | Potency [4]

Cc1cc(Nc2nc(N[C@@H](C)c3ncc(F)cn3)ncc2Cl)n[nH]1
inactive: Potency [1] | Potency [2] | Potency [3] | Potency [4]

CC1(C)CNc2cc(NC(=O)c3cccnc3NCc3ccncc3)ccc21
inactive: Potency [1] | Potency [2]

COc1ccc(CCN2CCN(CCCc3ccccc3)CC2)cc1OC
inactive: Potency [1] | Potency [2] | Potency [3] | Potency [4]

O=C(c1cc(Cc2n[nH]c(=O)c3ccccc23)ccc1F)N1CCN(C(=O)C2CC2)CC1
inactive: Potency [1] | Potency [2] | Potency [3] | Potency [4]

COc1ccc(CC2=NN3C([C@@H](CCc4ccccc4)[C@@H](C)O)=NC(C)C3C(=O)N2)cc1OC (stereo not given in full)
inactive: Potency [1] | Potency [2]

COc1ccc2nc(S(=O)Cc3ncc(C)c(OC)c3C)[nH]c2c1 (stereo not given)
5.08 µM (active) and inactive: Potency [1]
active: Potency [2] 11.4 µM

CNC(=O)c1ccc(C)c(-n2c(C)cc(OCc3ccc(F)cc3F)c(Br)c2=O)c1
inactive: Potency [1] | Potency [2] | Potency [3] | Potency [4]

COc1ccc(C2=N[C@H](c3ccc(Cl)cc3)[C@H](c3ccc(Cl)cc3)N2C(=O)N2CCNC(=O)C2)c(OC(C)C)c1
inactive: Potency [1] | Potency [2]

O=C(Nc1cccnc1)N1CCC(Cc2cccc(Oc3ccc(C(F)(F)F)cn3)c2)CC1
inactive: Potency [1] | Potency [2] | Potency [3] | Potency [4]

CCCc1nn(C)c2c(=O)[nH]c(-c3cc(S(=O)(=O)N4CCN(C)CC4)ccc3OCC)nc12
inactive: Potency [1] | Potency [2] | Potency [3] | Potency [4]

CCOc1cc(N2CCC(O)CC2)ccc1Nc1ncc2c(n1)N(C)c1ccccc1C(=O)N2C
inactive: Potency [1] | Potency [2]

Nc1nc2[nH]cc(CCc3ccc(C(=O)N[C@@H](CCC(=O)O)C(=O)O)cc3)c2c(=O)[nH]1
inactive: Potency [1] | Potency [2]

N#Cc1ccc(C(c2ccc(C#N)cc2)n2cncn2)cc1
inactive: Potency [1] | Potency [2]

Cc1ccnc(NS(=O)(=O)c2ccc(NC(=O)Nc3ccc(S(=O)(=O)Nc4nccc(C)n4)cc3)cc2)n1
inactive: Potency [1] | Potency [2] | Potency [3] | Potency [4]

Cn1cc(-c2ccc3nnc(C(F)(F)c4ccc5ncccc5c4)n3n2)cn1
inactive: Potency [1] | Potency [2] | Potency [3] | Potency [4]

CCCS(=O)(=O)Nc1ccc(F)c(C(=O)c2c[nH]c3ncc(Cl)cc23)c1F
inactive: Potency [1] | Potency [2] | Potency [3] | Potency [4]

COc1ccc2c3n(c(=NC(=O)c4cccnc4)nc2c1OC)CCN3
inactive: activity, negative = inhibition [1] 0.782% [at 4.49 µM] | outcome [2] inactive [at 4.52 µM]

CN(C)C(=O)c1ccc(S(=O)(=O)c2ccc(NC(=O)[C@@](C)(O)C(F)(F)F)c(Cl)c2)cc1
inactive: Potency [1] | Potency [2] | Potency [3] | Potency [4]

CC(C)(N)C(=O)N[C@H](COCc1ccccc1)C(=O)N1CCC2(CC1)CN(S(C)(=O)=O)c1ccccc12
inactive: Potency [1] | Potency [2] | Potency [3] | Potency [4]

CC(C)OC(=O)C1=CN(C(=O)c2ccc(F)c(F)c2)CC(C)(C)c2c1[nH]c1ccccc21
inactive: Potency [1] | Potency [2] | Potency [3]

Cc1n[nH]c(C)c1Cc1sc2c(c1C(=O)N1C[C@H](O)CO1)c(=O)n(C)c(=O)n2CC(C)C
inactive: Potency [1] | Potency [2] | Potency [3] | Potency [4]

COc1c(Cl)cc2c([nH]c3cnccc32)c1NC(=O)c1cccnc1C
inactive: Potency [1] | Potency [2] | Potency [3] | Potency [4]

S=C(NCc1ccc2c(c1)OCO2)N1CCN(c2ncnc3c2oc2ccccc23)CC1
inactive: Potency [1] | Potency [3] | Potency [4]

CN(C)c1ccc(C2Nc3ccc4ccccc4c3C3=C2C(=O)CC(C)(C)C3)cc1Br (stereo not given)
inactive: Potency [1] | Potency [2] | Potency [3] | Potency [4]

CCCS(=O)(=O)Nc1ccc(F)c(C(=O)c2c[nH]c3ncc(-c4ccc(Cl)cc4)cc23)c1F
inactive: Potency [1] | Potency [2] | Potency [3] | Potency [4]

O=C(C1CC1)N1CC[C@@H](Cn2c(-c3ccc(-c4ccc5occc5c4)cc3)nc3cnccc32)C1
active: Potency [2] 22.7 µM

CC[C@H](Nc1ncnc2nc[nH]c12)c1nc2cccc(F)c2c(=O)n1-c1ccccc1
inactive: Potency [1] | Potency [2] | outcome [3] inactive [at 11.6 µM] | activity change, negative = thiol reactive [4] 52.7% [at 11.5 µM]

CNCc1ccc(-c2[nH]c3cc(F)cc4c3c2CCNC4=O)cc1
inactive: Potency [3] | Potency [4]
active: Potency [1] 20.2 µM | Potency [2] 11.4 µM and 12.8 µM and 15.8 µM

CN(C)c1ccc(Nc2nc(N)n(C(=O)c3c(F)cccc3F)n2)cc1
active: Potency [4] 1.34 µM
inactive: Potency [3]

CN(C(=O)c1ccc(F)cc1C(F)(F)F)C1CCN(c2nnc(-c3ccnn3C)c3ccccc23)CC1
inactive: Potency [1] | Potency [2] | Potency [3] | Potency [4]

O=c1[nH]c(-c2ccc(C(F)(F)F)cc2)nc2c1CSCC2
inactive: Potency [1] | Potency [2] | Potency [3] | Potency [4]

Clc1ccc(Nc2nnc(Cc3ccncc3)c3ccccc23)cc1
inactive: Potency [1] | Potency [2] | Potency [3] | Potency [4]

CC[C@@H](C)[C@H](NC(=O)[C@H](CC1CCCCC1)NC(=O)c1ccno1)C(=O)N1CCC2(CCc3ccccc32)CC1
inactive: Potency [1] | Potency [2] | Potency [3] | Potency [4]

CC(C)(C)OC(=O)CN(Cc1ccc(Cl)cc1)Cc1ccc([N+](=O)[O-])s1
inactive: Potency [2]

CS(=O)(=O)c1ccc(C(=O)Nc2ccc(Cl)c(-c3ccccn3)c2)c(Cl)c1
inactive: Potency [1] | Potency [2] | Potency [3] | Potency [4]

O=C(Nc1ccc(F)c(C(F)(F)F)c1)Nc1nnc(-c2ccncc2)s1
inactive: Potency [1] | Potency [2] | Potency [3] | Potency [4]

Cn1cnc2c(F)c(Nc3ccc(Br)cc3Cl)c(C(=O)NOCCO)cc21
inactive: Potency [1] | Potency [2] | Potency [3] | Potency [4]

Cc1csc(NC(=O)c2sc3nc4c(c(C(F)(F)F)c3c2N)CCC4)n1
inactive: Potency [2] | Potency [4]

CCOc1ccn(-c2ccc(F)cc2)c(=O)c1C(=O)Nc1ccc(Oc2ccnc(N)c2Cl)c(F)c1
inactive: Potency [1] | Potency [2] | Potency [3] | Potency [4]

COc1cc(F)c(F)c(Nc2ccc(I)cc2F)c1NS(=O)(=O)C1(C[C@H](O)CO)CC1
inactive: Potency [1] | Potency [2] | Potency [3] | Potency [4]
